# High-throughput results (PubChem BioAssay)
# Pf Dd2 inh: blocks in vitro growth of P. falciparum Dd2. P. falciparum Dd2 growth, SYBR Green, 72 h. Potency, µM (highest dose often 28.9 µM), for inactives: at the top dose activity, negative = inhibition, actives largely listed as inhibitors. 120,000 compounds, 4.3% hits. AID 1347417; active = well fitted inhibition curve with a large enough effect;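 also: plate controls were DMSO vehicle for no effect and reference drug for full effect; nearly all actives have a fitted effect of over 65% in size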
#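 Infected erythrocytes (Dd2, 0.3% parasitemia, 2.5% hematocrit final) are added to compound in RPMI-1640/Albumax II medium, grown 72 h at 37C in low oxygen, then lysed with saponin/Triton-X containing SYBR Green and read by fluorescence.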
# Starred values were filed as active, the others as inactive; i = inactive; [ ] = another dose, or the depositor's remark. The full list was thinned out, with hits kept by preference. Potency is read from the fitted curve at half-maximal effect.
SMILES,Pf Dd2 inh
Cc1ccccc1-n1nc(C)c2c1NC(=O)CSC2c1ccc(Cl)cc1 (centres undefined),2%
Cc1cccc(C(=O)N2CCCN(C(=O)C3CC3)C(c3ccccc3)CC(=O)NCC2)c1 (centres undefined),i
COc1ccc(C(=O)NC[C@H]2O[C@@H](CO)[C@@H](O)[C@H]2N2CCc3ccccc3C2)cc1,-25%
O=C(NCc1cccnc1)[C@@H]1C[C@@H](O)CN1C1CCN(C(=O)c2ccccc2F)CC1,21%
Cc1cc(=O)oc2c3c(ccc12)OCN(Cc1ccc(Cl)cc1)C3,5.6µM*
COc1ccc(-c2nnc(SCC(=O)N3CCCCC3)o2)cc1,-22%
O=CN1CCCC(n2cnc3cccnc32)C1 (centres undefined),3%[44.1 µM]
Cc1ccc(-n2c(/C=C/c3ccc(Br)s3)nc3ccccc3c2=O)cc1,10%
O=C(COc1ccc(F)cc1)Nc1cccc(-c2nnc3n2CCCC3)c1,8.9µM*
CCn1ccc(C(=O)N2CCC(F)(c3nc(-c4ccncc4)no3)CC2)n1,-8%
CCN1CCN(c2ccc(C(=O)N3CCC(N4CCOCC4)CC3)cn2)CC1,-7%
CCOC(=O)C[C@@H]1C[C@@H](C(C)C)[C@H](CNC(=O)c2ccc(C#N)cc2)C=C1C,i
COc1ccc2[nH]c(C(=O)NCC(=O)N3CCCCCCNC(=O)CC3c3ccccc3)cc2c1 (centres undefined),5µM*
CN1C(=O)CC(C(=O)O)C12CCN(Cc1cscn1)CC2 (centres undefined),2%
CCNC(=O)O[C@@H]1CO[C@H]2[C@@H]1OC[C@@H]2NC(=S)Nc1ccc(N(C)C)cc1,i
Cc1ccc(CNC(=O)c2c[nH]c3ccc(S(=O)(=O)N4CCOCC4)cc3c2=O)cc1,-22%
Cc1ccc(C(=O)N2CCC(c3c[nH]c4ccccc34)(c3c[nH]c4ccccc34)CC2)cc1,2µM*
COc1cccc(-c2cc(C3CCN(C(=O)Nc4cccc(SC)c4)CC3)[nH]n2)c1,-28%
CCc1noc(-c2ccn3c(CNC(=O)c4cc(C)ccc4C)nnc3c2)n1,11%
O=C(NCc1ccccc1)c1ccccc1OC1CN(Cc2ccc(F)c(F)c2)C1,-3%
COc1ccc(CN2C[C@@H](CO)[C@H](c3nc(C)no3)C2)cc1OC,10%
COc1ccc(CN(C)Cc2ccc(-c3ccccc3)cc2)cc1,i
NCc1ccccc1-c1cnc2ccccc2c1,10µM*
COc1ccc2c(c1)CN(Cc1ccccc1Cl)CC[C@H]1COC(=O)N21,11µM*
O=C(CCn1ccn2nc3c(c2c1=O)CCCC3)NCc1cccs1,-26%
SMILES,Pf Dd2 inh
O=c1n(Cc2cc(F)cc(F)c2)nc2n1CCCCC2,i
CC(C)Cc1ccc(CN2CCC3(Cc4ccccc4CNC3=O)C2)cc1 (centres undefined),13µM*
CC(C(=O)NCc1cccnc1N(C)CCc1ccccn1)n1cccc1 (centres undefined),6%
Cc1cc(Cl)ccc1S(=O)(=O)N1CCc2nn(C)c(=O)n2CC1,i
CCCCN(C)CCCNC(=O)C1CCN(S(=O)(=O)CC)CC1,9%
COc1ccc(CN2C[C@@H](F)[C@@H](OCc3nc4ncccc4[nH]3)C2)cc1,-14%[44.1 µM]
COCc1ccc2c(c1)c(OC(C)(C)C(=O)NCC1CC1)nn2Cc1ccccc1,4.5µM*
CN1CCC(C(=O)N2C3CCC2CN(Cc2cccnc2)C3)CC1,-3%
CCN(Cc1ccccc1)Cc1c(O)ccc2oc(C)c(C(=O)Nc3ccccc3C)c12,1.1µM*
O=C(c1ccc2c(c1)OCO2)N1CCC(N2Cc3cccn3C2=O)CC1,i
CC1=C[C@@H](CN)[C@H](C(C)C)C[C@H]1Cc1nc2ccc(Cl)cc2[nH]1,11µM*
COc1cc(NC(=O)c2cc3c(N4CCSCC4)nc(C)cn3n2)cc(OC)c1OC,i
Cc1ccccc1C(=O)N(C)Cc1cccc(C(F)(F)F)c1,14µM*
C[C@H]1[C@@H]2[C@@H](O)C([C@H](C)C(=O)NCCN3CCOCC3)CC[C@@]2(C)CC[C@@H]1NC(=O)c1cncnc1 (some centres undefined),7%
CCc1csc(CNC(=O)c2ccc(N(C)Cc3nonc3C)nc2)n1,-4%
COc1ccccc1CNC(=O)[C@@H]1Cc2cn(C)c3cccc(c23)[C@H](CC(C)C)N1,-13%[44.1 µM]
O=C(Cc1ccccc1)Nc1sc2c(c1C(=O)Nc1cccc(Cl)c1)CCCCC2,i
CC(=O)N1CCC(N2CC[C@@H](CO)N(C)c3nc(C)ccc3C2)CC1,i
O=C(NC1CCN(c2cc(-c3cccs3)[nH]n2)C1)c1ccc2[nH]ccc2c1 (centres undefined),i
CCc1nn(-c2ccc(OC)cc2)c(Oc2ccccc2F)c1CCC(=O)N(CC)CC,i
O=c1c2cc(-c3ccccc3)nn2ccn1CC(O)c1ccccc1 (centres undefined),i
COc1ccccc1C(=O)Nc1c(C(=O)Nc2cc(Cl)ccc2C)sc2nc(C)cc(C)c12,2%
CNC(=O)[C@@H]1CN(C(=O)c2cc3ccccc3[nH]2)C[C@H]1COC,-10%
COc1cccc(CSc2nc3cc(C(=O)NC4CCCC4)ccc3c(=O)n2Cc2ccccc2)c1,3%
O=C(NCCN1CCOCC1)C1CCCN(C2CCN(Cc3ccncc3)CC2)C1 (centres undefined),-15%
SMILES,Pf Dd2 inh
c1cncc(CN2CCC(C3CCN(Cc4ccc[nH]4)C3)CC2)c1 (centres undefined),-23%
COC(=O)[C@H]1CN(C(=O)c2ccc(N(C)C)cc2)CCN1S(C)(=O)=O,0%[44.1 µM]
CN1CCN(Cc2cnn(-c3cccc(Cl)c3)c2)CC1CCO (centres undefined),14µM*
O=C1CC(c2ccccc2)N(Cc2ccncc2)CCCN(C(=O)c2ccc3ccccc3n2)CCN1 (centres undefined),-7%
O=C(c1ccccc1F)N1CCC2(CC1)CC(Cc1ccccc1)=NO2,-3%
O=C(Nc1ccc2ncnc(N3CCCCC3)c2c1)c1cc(F)ccc1F,i
CS(=O)(=O)N(C1CC1)C1CCOC2(CCN(C(=O)c3ccc(F)cc3)CC2)C1 (centres undefined),i
FC1(F)C[C@@H](c2nnc(C3CC3)o2)N(C2CCSCC2)C1,i
COc1ccc(Cn2c(=O)[nH]c3cc(C(=O)N4CCN(c5ccccc5)CC4)ccc3c2=O)cc1,3%
CCOc1ccccc1C1NC(=O)N(CC(=O)Nc2ccc(C(C)=O)cc2)C2=C1C(=O)OC2 (centres undefined),-6%
O=Cc1ccc(-c2ccc(C(=O)O)cn2)cc1,10%[44.1 µM]
OC1(CN2CCC(CCn3cccn3)CC2)CCNC1 (centres undefined),0%
COc1ccc(-c2noc([C@@H]3CCCN3C(=O)c3cc(Cl)ccc3OC)n2)cc1,-9%
Cn1ccc2c(-c3cc(NCCO)nc(N)n3)ccnc21,0%
Cc1nnc(N2CCC(C(=O)NC3CCCCC3)CC2)c2nn(-c3ccccc3)c(C)c12,42%
